The sample as a whole holds a higher share of the strongest signals than the screen did.
What was measured:
Test in all cases: glycan array binding signal (z-score within array); higher = stronger binding
Settings in all cases: glycan notation: IUPAC condensed, linker removed
[1] = tested on: GlcNAc(a1-3)Gal(b1-4)GlcNAc
Outline: (§1)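 Columns mapping to the same glycan were averaged after glycan names were converted to IUPAC-condensed notation. The data come from 3228 arrays in the Consortium for Functional Glycomics database, limited to those with an available protein sequence. Binding is reported as a within-array Z-score averaged across arrays of one protein sequence and across linkers.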

[2] = tested on: GlcNAc(a1-4)Gal(b1-4)GlcNAc(b1-3)Gal(b1-4)GlcNAc
Outline: as §1

[3] = tested on: GlcNAc(a1-4)Gal(b1-4)GlcNAc(b1-3)Gal(b1-4)[Fuc(a1-3)]GlcNAc(b1-3)Gal(b1-4)[Fuc(a1-3)]GlcNAc
Outline: as §1

[4] = tested on: GlcNAc(b1-2)Man(a1-3)[GlcNAc(b1-2)Man(a1-6)]Man(b1-4)GlcNAc(b1-4)[Fuc(a1-6)]GlcNAc
Outline: as §1

[5] = tested on: GlcNAc(b1-2)[GlcNAc(b1-4)]Man(a1-3)[GlcNAc(b1-2)Man(a1-6)]Man(b1-4)GlcNAc(b1-4)GlcNAc
Outline: as §1

[6] = tested on: GlcNAc(b1-2)Gal(b1-3)GalNAc
Outline: as §1

[7] = tested on: GlcNAc(b1-2)[GlcNAc(b1-4)]Man(a1-3)[GlcNAc(b1-4)][GlcNAc(b1-2)[GlcNAc(b1-6)]Man(a1-6)]Man(b1-4)GlcNAc(b1-4)GlcNAc
Outline: as §1

[8] = tested on: GlcNAc(b1-2)Man(a1-3)[GlcNAc(b1-2)Man(a1-6)]Man(b1-4)GlcNAc(b1-4)GlcNAc
Outline: as §1

[9] = tested on: GlcNAc(a1-4)Gal(b1-4)GalNAc
Outline: as §1

[10] = tested on: GlcNAc(b1-2)Man(a1-3)[GlcNAc(b1-4)][GlcNAc(b1-2)Man(a1-6)]Man(b1-4)GlcNAc(b1-4)[Fuc(a1-6)]GlcNAc
Outline: as §1

BambL (Burhholderia ambifaria), Q0B4G1
glycan array binding signal (z-score) [1]: -0.316
glycan array binding signal (z-score) [2]: -0.278
glycan array binding signal (z-score) [3]: 0.185
glycan array binding signal (z-score) [4]: 0.071
glycan array binding signal (z-score) [5]: -0.291

SiiE (Salmonella typhimurium), A0A0H3NVH0
glycan array binding signal (z-score) [6]: 0.158
glycan array binding signal (z-score) [7]: -1.05

AgI/IIC123-GFP (Streptococcus mutans)
glycan array binding signal (z-score) [8]: -0.346

Wza (Escherichia coli), P0A930
glycan array binding signal (z-score) [3]: 3.13

Epa22
glycan array binding signal (z-score) [9]: -0.638
glycan array binding signal (z-score) [4]: -0.14

LcI (Legionella pneumophila)
glycan array binding signal (z-score) [10]: -0.447
glycan array binding signal (z-score) [7]: -0.477

AgI/II Vhelical-GFP (Streptococcus mutans)
glycan array binding signal (z-score) [2]: 1.06
glycan array binding signal (z-score) [5]: -0.187

GspB (Streptococcus gordonii), Q939N5
glycan array binding signal (z-score) [1]: 2.63
